The results in this text go back to PubChem BioAssay (NCI).

Experiment in all cases: NCI-60 one-dose screen, 48 h (100 = growth as untreated, 0 = no growth, -100 = all killed)
Holding throughout (details): 10 µM unless noted

The test system of assay [1] is SK-MEL-2 melanoma.
The subject of assay [2] is EKVX NSCLC.
Assay [3] has as its system SN12C renal.
For assay [4], the system named is UO-31 renal.
For assay [5], the system named is TK-10 renal.
The subject of assay [6] is ACHN renal.
In assay [7] the test system is CAKI-1 renal.
Assay [8] concerns A498 renal.
For assay [9], the system named is CCRF-CEM leukemia.
For assay [10], the system named is MOLT-4 leukemia.
The subject of assay [11] is SR leukemia.
In assay [12] the test system is RPMI-8226 leukemia.
Assay [13] deals with OVCAR-8 ovarian.
In assay [14] the test system is OVCAR-5 ovarian.
Assay [15] concerns OVCAR-4 ovarian.
Assay [16] concerns SK-OV-3 ovarian.
Assay [17] deals with IGROV1 ovarian.
For assay [18], the system named is OVCAR-3 ovarian.
Assay [19] concerns HS 578T breast.
Assay [20] deals with NCI/ADR-RES ovarian.

The panel holds about 83,000 compounds, 20% with a hit somewhere; the sample as a whole holds those more often.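 The endpoint reported here, percent growth, reads 100 for growth as untreated, 0 for no net growth and -100 for all cells dead.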 Unmarked numbers belong to inactive results. Calls of active or inactive are those of the source. Rule for the calls: active = growth percent below 10; inactive = the rest.

In the case of `O=C(/C=C1\C(=O)N(Cc2ccccc2)c2ccccc21)c1cc2ccccc2oc1=O`, the growth in [1] is 109%; in [2], 79.6%; in assay [3], 93%; in assay [4], 42.9%; in [5] it was 84.6%; in assay [6], 17.9%. Further, the growth in assay [7] is 69.9%; in assay [8] it was 144%; in assay [9], 43.6%; in [10] it was 31.9%; in assay [11], 22.5%; in assay [12], 98.8%. Besides, the growth in [13] is 98%; in assay [14] it was 116%; in assay [15], 84.5%; in assay [16], 109%; in [17] it was 67.4%; in assay [18], 38.6%. Besides, the growth in [19] is 89.3%; in [20], 91.3%.
For the compound `CCCSc1nnc(-c2sc3nc4ccccc4n3c2C)o1`, the growth in [1] is 105%; in [2], 103%; in assay [3] it was 105%; in assay [4] it was 82.3%; in assay [5], 124%; in assay [6] it was 104%. Besides, the growth was 104% in [7]; 110% in [8]; 107% in assay [9]; 92.3% in assay [10]; 107% in assay [11]; 97.7% in assay [12]. Moreover, the growth in assay [13] is 107%; in [14], 111%; in assay [15] it was 104%; in [16] it was 121%; in assay [17], 107%; in assay [18], 117%. The growth was 109% in [19] and 98.7% in [20].
As to `C/C(=N/O)c1ccc(NC(=O)CSc2nnc(-c3ccc4nc(-c5ccc(Cl)cc5)[nH]c4c3)o2)cc1`, the growth in assay [1] is 65.1%; in assay [2], 99.8%; in [3], 28.8%; in assay [4], 87.7%; in assay [5], 121%; in assay [6], 77.3%. For the same compound, the growth is 97% in assay [7]; 158% in assay [8]; 32.5% in assay [9]; 19.6% in assay [10]; 24% in [11]; 54.4% in assay [12]. Further, the growth was 1.29% (active) in assay [13]; 118% in assay [14]; 101% in [15]; 117% in assay [16]; 102% in assay [17]; 84.7% in assay [18]. For the same compound, the growth was 12.7% in assay [19] and 101% in [20].
For `NNc1ncnc2sc3c(c12)CCN(Cc1ccccc1)C3`, the growth in assay [1] was 82%; in [2] it was 36%; in assay [3], 57%; in assay [4], 51.7%; in assay [5], 93.5%; in assay [6] it was 57.4%. Also, the growth in assay [7] is 56.4%; in assay [8] it was 93.7%; in assay [9], 15.8%; in assay [10] it was 19.7%; in [11] it was 40.1%; in assay [12] it was 39.3%. Further, the growth was 20% in assay [13]; 70.6% in assay [14]; 28.6% in assay [15]; 72.3% in assay [16]; 83.2% in assay [17]; 13.4% in [18]. For the same compound, the growth in assay [19] is 72.3%; in [20], 35.3%.
Turning to `O=C1CC(c2ccc(I)cc2)OC2C=Cc3ccccc3C12` (stereo not given), the growth was 98.8% in [1]; 82.9% in assay [2]; 99% in [3]; 85.8% in assay [4]; 139% in assay [5]; 109% in assay [6]. For the same compound, the growth was 91.7% in [7]; 119% in [8]; 94.4% in [9]; 96% in assay [10]; 88.9% in assay [11]; 87.2% in [12]. For the same compound, the growth is 104% in [13]; 115% in assay [14]; 96.7% in [15]; 96.7% in [16]; 119% in assay [17]; 125% in assay [18]. The growth in assay [19] and in [20] was 104% each time.
As to `O=C1Nc2ccccc2/C1=C/C(=O)c1cc2ccccc2oc1=O`, the growth is 99.5% in assay [1]; 89.6% in assay [2]; 99.3% in assay [3]; 45.8% in assay [4]; 102% in assay [5]; -47.6% (active) in assay [6]. Besides, the growth is 75.5% in assay [7]; 223% in assay [8]; 54.7% in [9]; 41% in assay [10]; 56.8% in [11]; 95.9% in [12]. Besides, the growth in assay [13] was 109%; in assay [14], 112%; in [15], 104%; in assay [16] it was 91.9%; in assay [17] it was 98.3%; in [18], 55.9%. Moreover, the growth was 105% in assay [19] and 107% in [20].
For the compound `Cc1nn(-c2ccccc2)c2nc(C)n(CC(=O)N/N=C/c3cccc([N+](=O)[O-])c3)c(=O)c12`, the growth in [1] is 101%; in [2] it was 76.8%; in assay [3], 89.1%; in assay [4] it was 69.7%; in [5] it was 103%; in assay [6], 104%. Besides, the growth was 88% in assay [7]; 95.8% in [8]; 85.1% in assay [9]; 88% in [10]; 85.8% in assay [11]; 85.3% in assay [12]. Besides, the growth was 98.5% in [13]; 109% in assay [14]; 91.2% in [15]; 92.8% in assay [16]; 91.8% in assay [17]; 106% in assay [18]. Further, the growth in assay [19] was 92.7%; in assay [20], 97%.
As to `O=C(NNC(=S)NCCc1ccccc1)c1ccc(OCc2nc3ccc(Cl)cc3[nH]2)cc1`, the growth in assay [1] is 71.6%; in assay [2] it was 66.1%; in assay [3], 73.1%; in [4], 54.1%; in assay [5], 83.8%; in assay [6], 81.1%. For the same compound, the growth in [7] is 79.9%; in [8], 166%; in [9], 58.9%; in assay [10], 39.7%; in assay [11], 54.2%; in assay [12], 49.1%. Besides, the growth is 86.2% in assay [13]; 113% in [14]; 49.7% in [15]; 102% in [16]; 80.3% in assay [17]; 68.2% in [18]. In addition, the growth in assay [19] is 81.2%; in assay [20], 93.9%.
For the compound `CC1=C(C(=O)Nc2ccccc2)C(c2cccc3ccccc23)n2c(nc3ccccc32)N1` (stereo not given), the growth in assay [1] was 99.7%; in [2], 67.4%; in [3], 18.5%; in [4], 59%; in [5], 81%; in [6] it was 27.6%. The growth is 5.8% (active) in assay [7]; 102% in assay [8]; 65.4% in [9]; 67.5% in assay [10]; 72.4% in assay [11]; 76.9% in [12]. For the same compound, the growth in [13] is -0.819% (active); in [14], 76.3%; in assay [15], 42.3%; in assay [16] it was -2.39% (active); in [17], 68%; in assay [18] it was 38.6%. For the same compound, the figures for the growth in [19] and in [20] were -13.9% (active) and 32.2%, respectively.
Regarding `CCCCCCCCc1ccc(C(=O)Nc2cccc(O)c2)cc1`, the growth in assay [1] is 83.8%; in [2] it was 66.4%; in assay [3], 65.4%; in assay [4] it was 34.4%; in assay [5], 106%; in assay [6], 57.3%. For the same compound, the growth in assay [7] is 77.8%; in assay [8], 115%; in assay [9], 0.746% (active); in [10] it was 35.5%; in assay [11], 29.8%; in [12], 35%. Moreover, the growth in assay [13] is 83%; in [14], 100%; in [15], 78.8%; in assay [16], 109%; in assay [17], 85.6%; in assay [18], 91.2%. In addition, the growth was 81.4% in [19] and 59% in assay [20].
On to `O=C(N/N=C/c1ccc(Cl)cc1)c1ccc(OCc2nc3ccc(Cl)cc3[nH]2)cc1`, for which the growth in [1] is 47.7%; in assay [2] it was 32.1%; in assay [3], 30.4%; in assay [4] it was 11.1%; in assay [5] it was 12.4%; in [6], 28.6%. Moreover, the growth was 73.6% in assay [7]; 129% in [8]; 66.7% in assay [9]; 15% in assay [10]; 3.65% (active) in assay [11]; 40.3% in [12]. For the same compound, the growth in assay [13] was -12.1% (active); in [14] it was 35.4%; in [15], -8.33% (active); in [16], 14.5%; in assay [17], 15.4%; in assay [18] it was -20.3% (active). The growth in assay [19] was 25.2%; in [20], 45.4%.
As to `Cc1[nH]nc2ccc3nc(-c4cnn(CCO)c4)c4c(c3c12)CCCC4`, the growth was 21.1% in assay [1]; 27.2% in assay [2]; 32.3% in [3]; 21.5% in assay [4]; 21.1% in [5]; 21.4% in assay [6]. In addition, the growth in assay [7] is 4.55% (active); in assay [8] it was -7.65% (active); in assay [9], 28.7%; in [10] it was 34%; in [11] it was 13.8%; in assay [12] it was 33.8%. Moreover, the growth in assay [13] is 48.7%; in [14], 90.4%; in [15] it was 63.1%; in assay [16], 9.64% (active); in assay [17], 44.5%; in assay [18], 90.2%. The growth is -2.52% (active) in [19] and 73.5% in [20].
Turning to `O=C(NNC(=O)c1ccc(OCc2nc3ccc(Cl)cc3[nH]2)cc1)Nc1ccc(Cl)c(C(F)(F)F)c1`, the growth in assay [1] was 109%; in assay [2], 69.6%; in assay [3] it was 64.9%; in assay [4] it was 82.8%; in assay [5], 116%; in [6] it was 75.3%. Besides, the growth in [7] was 81%; in assay [8], 154%; in assay [9], 48.9%; in [10], 60.6%; in assay [11], 50.3%; in assay [12] it was 35.9%. For the same compound, the growth in assay [13] was 19.1%; in assay [14] it was 76.4%; in assay [15] it was 80.1%; in assay [16] it was 92.4%; in [17] it was 69.6%; in assay [18], 51.8%. Also, the figures for the growth in assay [19] and in assay [20] were 57.2% and 95.4%, respectively.
On to `O=C1/C(=C/c2cccc3c2OCO3)Cc2c(F)cc(Br)cc21`, for which the growth in [1] is 111%; in assay [2], 94.4%; in assay [3] it was 111%; in assay [4], 90%; in assay [5], 115%; in assay [6], 108%. Besides, the growth in assay [7] was 94.6%; in [8] it was 152%; in assay [9] it was 103%; in assay [10], 106%; in assay [11], 104%; in assay [12], 106%. Also, the growth in assay [13] was 113%; in assay [14], 109%; in assay [15], 105%; in assay [16] it was 113%; in assay [17], 110%; in [18], 98.6%. In addition, the growth is 115% in assay [19] and 108% in [20].
Take `Cc1nc(N)ncc1-c1ccc2ncnc(N3CCc4cc(F)c(Cl)cc43)c2c1`: the growth is 100% in [1]; 20.3% in [2]; 54.9% in [3]; 27.6% in [4]; 5.99% (active) in [5]; 27.2% in assay [6]. Also, the growth in assay [7] was 14.1%; in assay [8], 25.3%; in assay [9] it was 77.8%; in assay [10], 11.1%; in assay [11] it was 45.1%; in [12], 59.5%. Moreover, the growth in assay [13] was 65.4%; in assay [14] it was 49.7%; in assay [15] it was 59.6%; in assay [16], 56.5%; in assay [17], -10.1% (active); in assay [18], 52%. Besides, the figures for the growth in assay [19] and in assay [20] were 20.1% and 62.7%, respectively.
